# Structures can show the parent of a compound that is named as a salt.
# How the values were obtained:
# Conditions in all cases: 10 µM; exposure time: 3 h pre-incubation + 3 h imaging
# [1] = system: Danio rerio larvae (5 dpf); assay: optomotor response to red moving lines, difference vs DMSO (percentage points (treated minus DMSO)); higher = more of the behaviour than the DMSO vehicle control
# Procedure, shortened: (§1)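 5-dpf wild-type zebrafish larvae in 96-well ProxiPlates were exposed to library drugs at 10 µM (diluted 1000× from DMSO stocks into egg water). There were 48 larvae per drug, exposed 3 h before and 3 h during imaging at 28.5 °C. Images taken every 6 s covered a 3-h program of rest, moving coloured lines and acoustic pulses, and an ImageJ macro scored movement and upper-half location. Each behaviour score is the treated-group mean minus the DMSO vehicle mean, in percentage points.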
# [2] = system: Danio rerio larvae (5 dpf); assay: activity during first hour (no stimuli), difference vs DMSO (percentage points (treated minus DMSO)); higher = more of the behaviour than the DMSO vehicle control
# Procedure, shortened: as §1
# [3] = system: Danio rerio larvae (5 dpf); assay: activity during period 15 (no stimuli), difference vs DMSO (percentage points (treated minus DMSO)); higher = more of the behaviour than the DMSO vehicle control
# Procedure, shortened: as §1
# [4] = system: Danio rerio larvae (5 dpf); assay: optomotor response to blue moving lines, difference vs DMSO (percentage points (treated minus DMSO)); higher = more of the behaviour than the DMSO vehicle control
# Procedure, shortened: as §1
# [5] = system: Danio rerio larvae (5 dpf); assay: startle response to 20-s acoustic pulses, difference vs DMSO (percentage points (treated minus DMSO)); higher = more of the behaviour than the DMSO vehicle control
# Procedure, shortened: as §1
# [6] = system: Danio rerio larvae (5 dpf); assay: habituation to 1-s acoustic pulses, difference vs DMSO (percentage points (treated minus DMSO)); higher = more of the behaviour than the DMSO vehicle control
# Procedure, shortened: as §1
# [7] = system: Danio rerio larvae (5 dpf); assay: optomotor response to green moving lines, difference vs DMSO (percentage points (treated minus DMSO)); higher = more of the behaviour than the DMSO vehicle control
# Procedure, shortened: as §1
# [8] = system: Danio rerio larvae (5 dpf); assay: optomotor response to fast red moving lines, difference vs DMSO (percentage points (treated minus DMSO)); higher = more of the behaviour than the DMSO vehicle control
# Procedure, shortened: as §1
# [9] = system: Danio rerio larvae (5 dpf); assay: excitability to 1-s acoustic pulses, difference vs DMSO (percentage points (treated minus DMSO)); higher = more of the behaviour than the DMSO vehicle control
# Procedure, shortened: as §1
smiles,measurement,setting,value
CCOc1cc(CC(=O)N[C@@H](CC(C)C)c2ccccc2N2CCCCC2)ccc1C(=O)O [Repaglinide],optomotor response to red moving lines,[1],3.38
same,activity during first hour,[2],5.41
CCCC1O[C@@H]2C[C@H]3[C@@H]4CCC5=CC(=O)C=C[C@]5(C)[C@H]4[C@@H](O)C[C@]3(C)[C@]2(C(=O)CO)O1 (some centres not stated) [Budesonide],activity during period 15,[3],5.26
same,activity during first hour,[2],4.76
same,optomotor response to blue moving lines,[4],2.29
CC(C)OC(=O)C(C)(C)Oc1ccc(C(=O)c2ccc(Cl)cc2)cc1 [Fenofibrate],activity during period 15,[3],6.23
same,activity during first hour,[2],6.44
same,optomotor response to blue moving lines,[4],12.7
same,startle response to 20-s acoustic pulses,[5],-3.27
Nc1nc2[nH]cc(CCc3ccc(C(=O)N[C@@H](CCC(=O)O)C(=O)O)cc3)c2c(=O)[nH]1 [Pemetrexed],habituation to 1-s acoustic pulses,[6],-1.43
same,activity during first hour,[2],1.38
same,optomotor response to blue moving lines,[4],1.87
same,optomotor response to green moving lines,[7],8.22
same,optomotor response,[8],-14.2
CC1CNc2c(cccc2S(=O)(=O)N[C@@H](CCCNC(=N)N)C(=O)N2CC[C@@H](C)C[C@@H]2C(=O)O)C1 (some centres not stated) [Argatroban],activity during first hour,[2],4.69
same,optomotor response to blue moving lines,[4],4.3
same,optomotor response,[8],-3.36
Nc1nc(NC2CC2)c2ncn([C@H]3C=C[C@@H](CO)C3)c2n1 [Abacavir hemisulfate],habituation to 1-s acoustic pulses,[6],3.08
same,activity during period 15,[3],-3.3
same,activity during first hour,[2],8.55
same,optomotor response to blue moving lines,[4],2.71
CNS(=O)(=O)Cc1ccc2[nH]cc(CCN(C)C)c2c1 [Sumatriptan succinate],activity during period 15,[3],3.89
same,activity during first hour,[2],7.71
same,optomotor response to blue moving lines,[4],-3.13
same,startle response to 20-s acoustic pulses,[5],3.19
COc1c(C)c2c(c(O)c1C/C=C(\C)CCC(=O)O)C(=O)OC2 [Mycophenolic acid],optomotor response to red moving lines,[1],-3.36
same,activity during first hour,[2],2.64
NC(=O)N1c2ccccc2C=Cc2ccccc21 [Carbamazepine],activity during first hour,[2],-2.68
same,optomotor response to blue moving lines,[4],12.9
same,optomotor response to green moving lines,[7],-0.434
same,startle response to 20-s acoustic pulses,[5],2.54
NC(=O)c1ncn([C@@H]2O[C@H](CO)[C@@H](O)[C@H]2O)n1 [Ribavirin],excitability to 1-s acoustic pulses,[9],-0.206
same,optomotor response to red moving lines,[1],7.68
same,optomotor response to blue moving lines,[4],9.25
same,optomotor response to green moving lines,[7],-3.77
same,optomotor response,[8],0.429
O=C1CCc2cc(OCCCCc3nnnn3C3CCCCC3)ccc2N1 [Cilostazol],activity during period 15,[3],3.03
same,activity during first hour,[2],10.3
same,optomotor response,[8],-1.51
CCOC(=O)C1=C(COCCN)NC(C)=C(C(=O)OC)C1c1ccccc1Cl (configuration not stated) [Amlodipine besylate],excitability to 1-s acoustic pulses,[9],-1.57
same,activity during first hour,[2],2.38
same,optomotor response to blue moving lines,[4],6.74
same,startle response to 20-s acoustic pulses,[5],0.195
CS(=O)(=O)CCNCc1ccc(-c2ccc3ncnc(Nc4ccc(OCc5cccc(F)c5)c(Cl)c4)c3c2)o1 [Lapatinib],optomotor response to red moving lines,[1],0.000688
same,optomotor response to blue moving lines,[4],6.39
CCCN(CCC)S(=O)(=O)c1ccc(C(=O)O)cc1 [Probenecid],habituation to 1-s acoustic pulses,[6],4.24
same,excitability to 1-s acoustic pulses,[9],4.8
same,activity during period 15,[3],-4.09
same,activity during first hour,[2],-2.71
same,optomotor response,[8],-11.6
COCCCOc1cc(C[C@@H](C[C@H](N)[C@@H](O)C[C@H](C(=O)NCC(C)(C)C(N)=O)C(C)C)C(C)C)ccc1OC [Aliskiren hemifumarate],optomotor response to red moving lines,[1],0.559
Clc1ccccc1C(c1ccccc1)(c1ccccc1)n1ccnc1 [Clotrimazole],optomotor response to red moving lines,[1],26.3
same,optomotor response to blue moving lines,[4],14.5
N#C[C@@H]1C[C@@H]2C[C@@H]2N1C(=O)[C@@H](N)C12CC3CC(CC(O)(C3)C1)C2 [Saxagliptin hydrochloride],activity during first hour,[2],1.74
same,startle response to 20-s acoustic pulses,[5],4.85
CN1CCC[C@@H]1CCO[C@](C)(c1ccccc1)c1ccc(Cl)cc1 [Clemastine fumarate],excitability to 1-s acoustic pulses,[9],15.4
same,activity during period 15,[3],5.26
same,activity during first hour,[2],4.9
same,optomotor response to green moving lines,[7],4.02
same,optomotor response,[8],13.4
CC(C)C(=O)Nc1ccc([N+](=O)[O-])c(C(F)(F)F)c1 [Flutamide],optomotor response to red moving lines,[1],-10.8
NS(=O)(=O)Cc1noc2ccccc12 [Zonisamide],habituation to 1-s acoustic pulses,[6],-0.0674
same,excitability to 1-s acoustic pulses,[9],2.79
same,optomotor response to red moving lines,[1],13
same,activity during period 15,[3],-7.11
same,optomotor response to blue moving lines,[4],3.89
CC1(C)O[C@@H]2[C@@H](CO[C@@]3(COS(N)(=O)=O)OC(C)(C)O[C@@H]23)O1 [Topiramate],excitability to 1-s acoustic pulses,[9],4.36
same,activity during first hour,[2],10.7
same,optomotor response to blue moving lines,[4],-3.75
same,startle response to 20-s acoustic pulses,[5],0.811
CCOc1nc2cccc(C(=O)O)c2n1Cc1ccc(-c2ccccc2-c2noc(=O)[nH]2)cc1 [Azilsartan],excitability to 1-s acoustic pulses,[9],-0.616
same,activity during first hour,[2],3.52
same,optomotor response to green moving lines,[7],-0.791
Nc1ncn([C@@H]2O[C@H](CO)[C@@H](O)[C@H]2O)c(=O)n1 [5-Azacytidine],habituation to 1-s acoustic pulses,[6],0.737
same,activity during period 15,[3],1.42
same,activity during first hour,[2],4.78
CC(=O)S[C@@H]1CC2=CC(=O)CC[C@]2(C)[C@H]2CC[C@@]3(C)[C@@H](CC[C@@]34CCC(=O)O4)[C@H]12 [Spironolactone],optomotor response to red moving lines,[1],11.7
CN(C)C(=N)NC(=N)N [Metformin hydrochloride],activity during first hour,[2],-6.37
same,optomotor response to green moving lines,[7],7.37
C[C@@H](O[C@H]1OCCN(Cc2n[nH]c(=O)[nH]2)[C@H]1c1ccc(F)cc1)c1cc(C(F)(F)F)cc(C(F)(F)F)c1 [Aprepitant],excitability to 1-s acoustic pulses,[9],8.09
same,activity during period 15,[3],-7.86
same,activity during first hour,[2],-7.38
CCCc1nn(C)c2c(=O)[nH]c(-c3cc(S(=O)(=O)N4CCN(C)CC4)ccc3OCC)nc12 [Sildenafil citrate],excitability to 1-s acoustic pulses,[9],4.02
same,optomotor response to red moving lines,[1],-6
same,optomotor response to blue moving lines,[4],8.78
same,startle response to 20-s acoustic pulses,[5],0.54
same,optomotor response,[8],-12.3
COc1ccc([C@@H]2Sc3ccccc3N(CCN(C)C)C(=O)[C@@H]2OC(C)=O)cc1 [Diltiazem hydrochloride],activity during first hour,[2],-3.56
same,startle response to 20-s acoustic pulses,[5],0.061
CCC(=O)O[C@]1(C(=O)SCF)[C@H](C)C[C@H]2[C@@H]3C[C@H](F)C4=CC(=O)C=C[C@]4(C)[C@@]3(F)[C@@H](O)C[C@@]21C [Fluticasone propionate],habituation to 1-s acoustic pulses,[6],3.04
same,activity during period 15,[3],8.18
same,activity during first hour,[2],7.17
Nc1ncn([C@H]2C[C@H](O)[C@@H](CO)O2)c(=O)n1 [Decitabine],habituation to 1-s acoustic pulses,[6],5.67
same,activity during period 15,[3],1.76
same,activity during first hour,[2],0.325
same,optomotor response to green moving lines,[7],0.0025
same,optomotor response,[8],1.67

# — the supplement of paper PMC9023506
